In the library only some 1.2% were active in any assay of this set; here they are far more common.
VHR inh abs – inhibitors of human VHR1 phosphatase (DUSP3); recombinant VHR phosphatase, pNPP absorbance; inhibition, % at 13.3 µM; hit rate 0.52% among 290,000; AID 1654; in the data active = inhibition above about 50%
BioA inh – blocks M. tuberculosis BioA enzyme activity. purified M. tuberculosis BioA enzyme, plate reader. inhibition, % at 9.99 µM. hit rate 0.096% among 360,000; in the data active = inhibition above about 40%
Yp Topo-I inh – inhibitors of Yersinia pestis topoisomerase I; Y. pestis Topo-I cleavage product accumulation, plate reader; activity, % at 10 µM; hit rate 0.064% among 360,000; in the data active = activity above about 50%, passing the limit was not always enough
TcdB inh – inhibitors of Clostridioides difficile toxin B glycohydrolase. P18177. TcdB glycohydrolase enzymatic assay, plate reader. inhibition, % at 9.99 µM. hit rate 0.24% among 350,000; in the data active = inhibition above about 10%
Vc quorum ag – quorum light induction in luxS cqsA deficient V. cholerae. V. cholerae BH1578 lux reporter, luminescence, 6 h. activation, % at 18.7 µM. hit rate 0.16% among 350,000. AID 588436; in the data active = activation mostly above about 9.7%, no sharp cut-off
PfHsp40 yeast – restores yeast growth despite PfHsp40 toxicity | S. cerevisiae expressing PfHsp40, growth rescue, ATP luminescence | growth rescue, % at 12.5 µM | hit rate 0.68% among 340,000 | AID 504582; in the data active = growth rescue above about 28%, passing the limit was not always enough;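 note: yeast W303a lacking pdr1 and pdr3 grown in galactose medium; growth measured after three days at 30 °C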
The depositor's hits bear a star; i = inactive; / = no result given.

SMILES | VHR inh abs | BioA inh | Yp Topo-I inh | TcdB inh | Vc quorum ag | PfHsp40 yeast
O=C(NCCCn1ccnc1)c1cc2c(ccc3ccccc32)o1 | 43.3 | / | / | 1.9 | / | /
Cc1ccc(SCC(=O)OCC(=O)NC(C)c2ccc(Br)cc2)cc1 (stereo not drawn) | 56.7* | -0.6 | 13.4 | -1.4 | i | -0.4
Cc1ccc(S(=O)(=O)N2CCCC(C(=O)NNCC(=O)Nc3cc(F)ccc3F)C2)cc1 (stereo not drawn) | 14.7 | / | -1.3 | -2.8 | -0.2 | 1.7
COc1ccc(S(=O)(=O)Nc2cccc3c2O[C@@H](CN(C)S(=O)(=O)c2cn(C)cn2)[C@H](C)CN([C@H](C)CO)C3=O)cc1 | / | -0.4 | / | 0.5 | / | /
Nc1ccc2nc(-c3cccs3)[nH]c2c1 | 13.2 | -0.6 | -18.3 | 12.6* | i | 1.2
CCNC(=O)C[C@H]1CC[C@H]2[C@@H](COc3ccc(NC(=O)Nc4ccc(C)cc4)cc3C(=O)N2C)O1 | / | -1.9 | / | 0.3 | / | /
Nc1nc2nccc(-c3ccc(Cl)cc3)n2n1 | 3.4 | -1.1 | -1.7 | / | -0.6 | 184.5*
Cc1cc(NC(=O)c2cc(-c3ccccc3)on2)n(-c2ccccc2)n1 | 6.4 | -1.0 | 107.1* | / | 4.0 | -1.3
COc1ccc(CCNC(=O)CCCn2nc(C)n3ccnc3c2=O)cc1OC | -2.4 | -0.4 | -2.0 | 14.4* | -0.2 | 1.2
Nc1ccccc1O | / | 0.3 | -17.1 | / | 0.1 | 60.3*
O=C(N/N=C\c1c(O)ccc2ccccc12)c1ccc(O)cc1 | 27.9 | -2.5 | -15.2 | 1.0 | i | -0.5
S=C1NC[C@H](CC2CCCCC2)N1CC1CCCCC1 | 6.7 | 1.2 | 7.3 | 1.3 | 0.0 | 97.6*
O=C(Nc1nnc(-c2ccccc2SCc2ccccc2F)s1)Nc1ccccc1F | 10.4 | 0.2 | 16.3 | / | i | 0.3
CCN1/C(=C/c2ccc3ccccc3[n+]2CC)C=Cc2ccccc21 | 4.2 | 29.0 | -14.2 | / | -0.2 | 166.0*
O=C(COc1ccccc1)NC1CCN(Cc2ccccc2)CC1 | -8.3 | / | 3.3 | / | i | 0.9
O=C(O)c1cccc2c1-c1ccc(Cl)cc1C2 | / | -0.6 | 1.0 | 0.3 | i | 44.3*
O=[N+]([O-])c1ccc(Sc2cccc[n+]2[O-])c2nonc12 | 26.9 | / | -13.2 | -1.7 | -0.5 | 683.2*
CCCOc1ccc(C(=O)NNC(=S)NC(C)=O)cc1 | 14.7 | 3.1 | 5.4 | / | -0.4 | 52.4*
Nc1ccc2c(c1)C(=NO)c1ccccc1-2 | / | -2.0 | -3.2 | 1.2 | i | 0.5
Cc1ccc(CCN2CC(C(=O)NCCN3CCOCC3)CC2=O)cc1 (stereo not drawn) | -10.1 | / | / | / | / | /
CCc1ccc(-c2cn(C3CCCCC3)c(=S)[nH]2)cc1 | 22.3 | / | 19.4 | -0.5 | -1.0 | 90.9*
N#Cc1nc(COc2ccc(Cl)cc2)oc1NCc1ccc2c(c1)OCO2 | 24.9 | -3.6 | 24.9 | / | / | 2.9
COc1cc(/C=C/C(=O)OCC(=O)N(C)Cc2ccccc2)ccc1O | / | 0.6 | 16.4 | 11.0* | -2.0 | 1.4
CCn1c(NN=O)nc2ccccc21 | 7.5 | 0.6 | 7.8 | 1.5 | -0.3 | 140.2*
O=C(CCNC(=O)c1ccc(Cl)cc1)Nc1cccc(S(=O)(=O)N2CCCCC2)c1 | / | 0.2 | 4.6 | -0.3 | i | 0.5
SMILES | VHR inh abs | BioA inh | Yp Topo-I inh | TcdB inh | Vc quorum ag | PfHsp40 yeast
CCCCNC(=O)COC(=O)c1ccc(NC(C)=O)cc1 | 18.4 | -1.2 | -11.0 | 0.9 | -0.2 | 1.5
Cc1ccccc1/C(N)=N/OC(=O)c1ccc(F)cc1 | 24.7 | -1.6 | 3.4 | 0.7 | -0.1 | -1.3
N#CCC(=O)NCC1(c2ccccc2)CCCC1 | 12.7 | 0.5 | -1.9 | / | 25.0* | 1.1
Cc1ccc(S(=O)(=O)Nc2cccc(C(=O)N3CCOCC3)c2)cc1 | 22.4 | -0.6 | -9.9 | 1.0 | -0.4 | -1.0
C[C@H]1CN([C@@H](C)CO)S(=O)(=O)c2ccc(-c3ccncc3)cc2O[C@@H]1CN(C)Cc1ccccc1 | / | 1.8 | / | 3.9 | / | /
CCOC(=O)N1CCN(C(=S)NC(=O)c2ccc(F)c(F)c2)CC1 | 22.2 | / | 1.8 | 11.5* | i | 23.2
Cc1nnc(N=c2ssnc2Cl)o1 | / | -0.1 | 7.9 | -0.1 | -0.6 | 362.3*
C[C@@H]1CN([C@@H](C)CO)C(=O)c2cc(NC(=O)Cc3cn(C)c4ccccc34)ccc2O[C@@H]1CN(C)Cc1ccc2c(c1)OCO2 | / | -5.5 | / | -0.3 | / | /
COc1ccc(-c2csc(NC(=O)c3ccccc3F)c2C(=O)O)cc1 | -9.1 | / | 10.6 | 10.6* | -0.5 | 309.8*
CCN(C(=O)COC(=O)c1cc(-c2ccccc2)nc2ccc(Br)cc12)C1CCS(=O)(=O)C1 (stereo not drawn) | -20.6 | / | -4.6 | 0.6 | i | 2.0
COc1cccc(-n2nnnc2SCC(=O)Nc2ccccc2OC)c1 | 14.9 | 4.6 | 22.0 | 0.6 | -0.3 | 0.3
COc1cccc2c1C(=N)c1c(O)c3c(c(O)c1C2=O)CC(O)(C(C)=O)CC3OC1CC(N)C(O)C(C)O1 (stereo not drawn) | / | / | 231.4* | / | i | -2.6
CN1C(=O)N(C)C(=O)C(CCc2ccncc2)(CCc2ccncc2)C1=O | 15.8 | / | -13.1 | 1.1 | -0.4 | 0.2
CN1CCN(C(=O)C2CCC(CNS(=O)(=O)c3cccc4cccnc34)CC2)CC1 (stereo not drawn) | 10.7 | -1.5 | 3.3 | 0.5 | -0.5 | -1.5
S=C(NNc1ccc2ccccc2c1)NC1CCCCC1 | 12.6 | -2.2 | 1.9 | / | i | 244.0*
O=C(Nc1ccc(O)c(-c2nc3ccccc3s2)c1)c1cccs1 | 5.4 | / | -1.5 | 8.8 | -0.2 | 0.8
COc1ccc(-c2cnc3c(c2)C(=O)N([C@H](C)CO)C[C@H](C)[C@@H](CN(C)C(=O)C2CCCCC2)O3)cc1 | / | 3.0 | / | -1.0 | / | /
CO[C@@H](CN(C)Cc1ccc(-c2ccccn2)cc1)[C@@H](C)CN(C(=O)Nc1ccc(F)cc1)[C@@H](C)CO | / | 0.3 | / | 0.6 | / | /
Cc1ccc(C(=O)NCCc2nnc3ccc(SCC(=O)NCc4ccc(F)cc4)nn23)cc1 | 57.1* | 0.1 | 12.9 | 1.7 | 0.0 | -1.6
O=C(NNC(=O)c1cc2ccccc2cc1O)Nc1ccccc1F | 23.6 | -0.9 | -15.9 | -1.7 | -0.1 | 119.9*
N#C/C(=C\c1ccc2c(c1)OCO2)C(=O)NCc1ccco1 | -0.6 | / | 8.8 | -0.2 | -0.3 | 53.5*
Cc1sc2ncnc(N3CCN(c4ncccn4)CC3)c2c1C | 57.9* | 1.4 | 17.2 | / | i | 5.3
Cc1cc(Cl)c(O)c(-n2nc3ccccc3n2)c1 | 12.0 | / | 2.6 | 0.6 | -4.4 | 0.0
CCCN(CCC)CCCNC(=O)c1cn(-c2ccc(OC)cc2)c(=O)c2ccccc12 | 52.6* | -0.7 | 0.2 | 0.7 | -1.4 | -1.2
COc1cc(Br)cc(/C=C/c2ccc3cccc(O)c3n2)c1OC | / | / | -0.8 | 0.5 | 0.8 | 0.6
CCCNC(=O)C[C@@H]1CC[C@H]2[C@@H](COC[C@@H](O)CN2C(=O)Nc2ccc(Cl)c(Cl)c2)O1 | / | -1.2 | / | -0.7 | / | /

High-throughput results: PubChem BioAssay, several laboratories
